Bioassay records (PubChem)
Sampled rows, rich in hits. Any-hit rate of the full collection: about 4.2%.
Mito fusion yeast: blocks mitochondrial division or promotes mitochondrial fusion | S. cerevisiae fusion-defective mutant growth rescue, CellTiterGlo 48 h | Potency, µM (titrated, usually from 46.1 µM), for inactives: at the highest dose growth rescue (activation), most hits filed as activators | hit rate 0.23% among 320,000 | AID 485298; further: % of control where 0% means no effect; nearly all actives have a fitted effect of over 45% in size
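Compounds are tested for their ability to restore growth of mitochondrial fusion-defective yeast strains at non-permissive 37C in YPEG medium over 48 hours. Viability is quantified by luciferase luminescence.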
SW480 rerep: inducers of DNA re-replication in SW480 colon cancer cells. SW480 DNA re-replication, Hoechst DNA content imaging, 48 h. Potency, µM (top dose mostly 46.1 µM), without a hit: top-dose re-replication activation, usual class: activators. hit rate 1.8% among 340,000. AID 624297; further: % of control where 0% means no effect; nearly all actives have a fitted effect of over 55% in size
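Readout is total intensity of Hoechst-stained nuclei, excited at 405 nm and collected at 500-530 nm. Compound treatment lasted 48 hr at 37 C in 5% CO2 before staining.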
AT treatment: potential ataxia-telangiectasia treatments restoring KAP-1 phosphorylation | F2112 A-T fibroblasts, KAP-1 phosphorylation AlphaLISA; neocarzinostatin DNA damage 30 min before lysis | Potency, µM (top dose mostly 57.5 µM), inactives show at the highest dose activation, usual class: activators | hit rate 0.19% among 320,000 | AID 485349; further: % of control where 0% means no effect; nearly all actives have a fitted effect of over 45% in size
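hTERT-immortalized A-T patient fibroblasts (F2112), 500 cells/well in OPTI-MEM, 1% FBS, got compounds for 60 min, then NCS for 30 min at 37C. Lysates were then assayed for phospho-KAP-1 by AlphaLISA (anti-pKAP1 donor, anti-KAP1 acceptor beads), 6 hr at 25C.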
MCF10A rerep: induces DNA re-replication in MCF 10a normal breast cells; MCF 10A DNA re-replication, Hoechst nuclear intensity, 48 h; Potency, µM (series often up to 46.1 µM), for the others: top-dose activity, positive = re-replication, most hits filed as activators; hit rate 2.9% among 350,000; AID 624296; further: % of control where 0% means no effect; nearly all actives have a fitted effect of over 50% in size
a7 integrin act: integrin-mediated muscular dystrophy alleviation activation. Potency, µM (highest dose often 38.3 µM), for the others: at the highest dose activation, hits mostly activators. hit rate 0.064% among 350,000. alpha7betagal myoblasts, beta-gal FDG fluorescence, 48 h;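 further: 100% = response of the positive control SU9516; nearly all actives have a fitted effect of over 60% in size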
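alpha7betagal+/- myoblasts (passage 13, 250/well) treated 48 h at 37C with compounds at 1:260 dilution of DMSO stock. Lysed, then beta-galactosidase activity read as FDG fluorescence (ex 480/em 540) after 30 min, with pre-read for autofluorescence.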
An asterisk follows results filed as active; ? = inconclusive; · = not tested or not shown; [ ] = remark or other dose. The call rests on the fitted dose curve; in most records, active means well fitted activation curve with a large enough effect; inconclusive means small, poorly fitted or top-dose-only effect; inactive means no such curve, though single readings can be large or run the other way. Potency means the concentration at half of the fitted maximal effect.

SMILES	Mito fusion yeast	SW480 rerep	AT treatment	MCF10A rerep	a7 integrin act
CC(C)(C)c1ccc(NC(=O)c2cc[n+]([O-])cc2)cc1	1.8%	-17.6%	-2.3%	0.2%	2.5%
COC(=O)C1=NNC2(c3ccc(C)cc3)C(=O)N(c3ccc(C)cc3)C(=O)C12 (stereo not drawn)	10.1%	-13.0%	-1.9%	-0.6%	-5.8%
COc1ccc(C(=O)NC(=C(Cl)Cl)S(=O)(=O)c2ccc(C)cc2)cc1	-14.7%	13µM*	1.6%	10.3µM*	-8.6%
COCCSc1ccccc1C(=O)Nc1cc(C)cc(C)c1	-0.7%	-24.8%	1.6%	-10.0%	4.47µM*
Cc1cccc(C(=O)N[C@H](C(=O)Nc2nc3ccccc3[nH]2)C(C)C)c1	2.0%	5.8µM*	-2.8%	5.8µM*	0.0%
O=S1(=O)c2ccc(Br)cc2N2CCC[C@@H]2CN1Cc1ccc(Cl)cc1	·	?	·	?	10.7%
C=CCc1cccc(/C=N/NC(=O)C(C)Nc2ccc(C)cc2)c1O (stereo not drawn)	-6.7%	16.4µM*	-10.2%	?	1.2%
O=C(N/N=C/c1cccnc1)c1cc2c(ccc3ccccc32)o1	1.4%	-5.3%[9.22 µM]	-7.5%	2.8%	-6.1%
O=C(CCCl)Nc1nc2c(s1)CCc1ccccc1-2	8.4%	?	-0.2%	18.4µM*	-64.8%
COC(=O)c1sc(-c2cccs2)cc1NC(=O)/C=C/C(=O)O	-0.4%	?	36.4%	?	-41.8%
O=c1c(Cl)c(O)c2cccc3c4ccccc4n1c23	24.2%	-3.5%	-5.9%	23.1µM*	-11.4%
c1ccc2c(c1)nnn1c3ccccc3nc21	19.1%	·	1.7%	·	·
CCCCOC(=O)CSc1nnc(-c2ccccc2)o1	-5.0%	·	·	·	·
O=C(O)c1cc(-c2c[nH]c3ccccc23)nc2ccc3ccccc3c12	3.8%	0.6%	7.4%	17.9%	-16.3%
CCN(CC)CCCNc1oc(/C=C/c2ccccc2)nc1C#N	-3.6%	20.6µM*	40.9%	?	0.0%
CN(C)c1ccc(/C=C2\CCCc3c2nc2ccccc2c3C(=O)O)cc1	-1.1%	23.3%	-3.7%	18.4µM*	-15.3%
COc1ccc(C2=NN(C(N)=S)C(c3ccccc3)C2)cc1 (stereo not drawn)	-0.5%	?	-1.2%	-1.1%	-15.8%
Cc1ccc(-c2n[nH]c(=S)n2Cc2ccccc2)cc1	12.4%	?	-3.2%	12.6%	-11.7%
CCOC(=O)c1ccc(Oc2nc(N(C)C)nc(N(C)C)n2)cc1	6.4%	0.1%[9.22 µM]	6.4%	-1.2%	-18.2%
COC(=O)c1ccccc1NC(=O)N1CCc2ccc(NC(=O)c3ccccn3)cc2C1	-0.7%	18.4µM*	14.6%	-14.1%	-17.7%
Cc1ccc(S(=O)(=O)N2CCOCC2)cc1C(=O)NCCCN1CCCC1=O	·	·	·	·	-11.8%
Cc1noc(NC(=O)c2ccccc2C(F)(F)F)c1C#N	-0.9%	2.7%	1.6%	-8.0%	0.0%
Cc1ccc2nc(-c3ccc(NC(=O)CN4CCN(c5ccccn5)CC4)cc3)sc2c1	-5.4%	?	-2.5%	13µM*	15.6%
Cc1cc(Nc2ccc(Cl)cc2)nc(-c2ccccc2O)n1	3.6%	?	2.1%	?	-13.0%
C[C@@H](c1ccccc1)N1C[C@H]2CCCN2c2cc(Br)ccc2S1(=O)=O	·	16.4µM*	-54.7%	7.31µM*	-9.6%
SMILES	Mito fusion yeast	SW480 rerep	AT treatment	MCF10A rerep	a7 integrin act
C=CCn1c(SCc2nc3ccccc3c(=O)[nH]2)nc2scc(C3CC3)c2c1=O	9.4%	?	6.2%	20.6µM*	2.6%
CNC(=O)N(C1=NCCCCC1)c1ccc(Br)cc1	9.7%	-10.0%	-1.2%	6.2%	-18.9%
Oc1ccc(NCc2ccc(OCc3ccccc3)cc2)cc1	-11.5%	?	39.8µM*	?	-73.7%
COc1ccc(/C=C2\SC(=N)N(c3nccs3)C2=O)cc1OC	13.7%	11.6µM*	-0.4%	10.3µM*	-50.3%
CCCc1cc(=O)oc2c3c(c4c(c12)OC(C)(C)C=C4)OC(C)C(C)C3O (stereo not drawn)	-0.2%	-3.4%	-9.2%	10.3µM*	-47.9%
CCCN1C(=O)/C(=C/c2ccc(N3CCOCC3)cc2)NC1=S	4.5%	2.4%	0.0%	15.3%	-37.0%
CCN1CCN(c2cc(C(C)(C)C)nc3c(-c4ccccc4)c(C)nn23)CC1	-3.8%	6.51µM*	-1.1%	?	-62.7%
COCCNC(=O)COC(=O)c1cccnc1SC	-4.4%	-51.7%	-7.3%	20.2%	6.2%
C#CCN1C(C)=CC(=O)[C@@H](O)[C@H]1c1ccccc1Br	·	-11.6%	·	-8.7%	-2.8%
O=C(CCN1CCCCC1)c1ccccc1	-3.2%	?	0.3%	?	-42.5%
COc1cc(/C=C(\C#N)c2nc3ccccc3[nH]2)cc(Br)c1OCc1ccccc1	8.0%	18.4µM*	3.6%	18.4µM*	-39.0%
CC1(C)CC(=O)C2=C(C1)c1c(ccc3ncccc13)NC2c1cccs1 (stereo not drawn)	0.1%	?	1.0%	9.2µM*	-7.4%
CCOc1cc(/C=C2/C(=O)ON=C2C)ccc1OCc1ccc(F)cc1	0.7%	18.4µM*	0.5%	?	0.4%
CCc1ccc(-c2csc3[n+]2CCN3C(C)=O)cc1	6.5%	2.31µM*	-5.1%	?	-32.1%
CCSC1=C(C#N)C(c2ccccc2OC)CC(=O)N1 (stereo not drawn)	-0.1%	-4.7%	-4.8%	2.1%	-14.7%
COc1ccc(C(=O)c2coc3ccc(OC(C)=O)cc23)cc1	-1.0%	-1.5%	-22.9%	-8.8%	?
COC(=O)[C@@]1(Cc2ccc(OC)cc2)[C@H]2c3cc(C(=O)N(C)C)n(Cc4ccc(OC(F)(F)F)cc4)c3C[C@H]2CN1C(=O)c1ccccc1	8.8%	18.4µM*	-6.5%	?	-41.2%
Cc1ccc2nsnc2c1NS(=O)(=O)c1c(C)ccc2nsnc12	13.6%	1.1%	-1.1%	-0.2%	-7.5%
CC(C)N(C(=O)[C@H]1C[C@H](CC(=O)NCCCn2ccnc2)C(=O)N2CCc3c([nH]c4ccc(Cl)cc34)[C@]12C)C(C)C	·	5.3%	4.3%	12.8%	-5.2%
COc1ccc(-c2cc(-c3ccccc3)c(C#N)c(SCC(=O)Nc3ncc(C)s3)n2)cc1	7.1%	?	-5.8%	23.1µM*	20.9%
Cc1ccccc1N(Cc1cc(=O)[nH]c2ccccc12)C(=O)CCl	-15.9%	·	11.4%	·	·
